Reference: the supplement of paper PMC12024424
Where a name gives a salt, the structure may show the parent alone.

Columns and labels:
[1] = tested on: Staphylococcus aureus Sa2 (MRSA, cystic fibrosis isolate); assay: growth reduction vs untreated control (OD550); higher = stronger antibacterial activity; conditions: 0.1 mM; 24 h
Procedure: (§1)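 Single-dose screen of the MedChem Express Drug Repurposing Library (0.1 mM, 1% DMSO) against planktonic MRSA S. aureus Sa2 (CF isolate) in TSB in 96-well plates, 37 °C aerobic, 24 h. Assays were run in triplicate and repeated twice.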

[2] = tested on: Staphylococcus aureus Sa2 (MRSA, cystic fibrosis isolate); assay: growth reduction vs untreated control (viable cell count); higher = stronger antibacterial activity; extreme values may be limits of the assay; conditions: 0.1 mM; 24 h
Procedure: as §1

Structure (SMILES)	growth reduction [1] [%]	growth reduction [2] [%]
CC(=O)OC[C@H]1O[C@@H]([S-])[C@H](OC(C)=O)[C@@H](OC(C)=O)[C@@H]1OC(C)=O.CCP(CC)CC.[Au+] [Auranofin]	99.9	100
O=C(c1ccc(OCCN2CCCCC2)cc1)c1c(-c2ccc(O)cc2)sc2cc(O)ccc12 [Raloxifene (hydrochloride)]	99.8	93
O=C(O)C[C@H]1CCc2c1[nH]c1ccc(OCc3ccc(C4CCCC4)c(C(F)(F)F)c3)cc21 [Etrasimod]	99	100
Clc1ccc(CCC(Cn2ccnc2)Sc2c(Cl)cccc2Cl)cc1 (centres undefined) [Butoconazole (nitrate)]	100	100
COCCNCc1ccc(-c2cc3nccc(Oc4ccc(NC(=O)C5(C(=O)Nc6ccc(F)cc6)CC5)cc4F)c3s2)nc1 [Sitravatinib]	100	100
COC(=O)[C@]12CCC(C)(C)C[C@H]1[C@H]1C(=O)C=C3[C@@]4(C)C=C(C#N)C(=O)C(C)(C)[C@@H]4CC[C@@]3(C)[C@]1(C)CC2 [Bardoxolone methyl]	100	100
C=Cc1cc(O)cc2nc(-c3ccc(O)c(F)c3)oc12 [Prinaberel]	100	100
CC(C)c1c(C(=O)Nc2ccccc2)c(-c2ccccc2)c(-c2ccc(F)cc2)n1CC[C@@H](O)C[C@@H](O)CC(=O)O [Atorvastatin (hemicalcium salt)]	99.7	98
CCCCc1oc2ccccc2c1C(=O)c1cc(I)c(OCCN(CC)CC)c(I)c1 [Amiodarone (hydrochloride)]	100	98
CC/C(=C(/CC)c1ccc(O)cc1)c1ccc(O)cc1 [Diethylstilbestrol]	100	100
O=[N+]([O-])c1ccc(O)c2ncccc12 [Nitroxoline]	98.4	100
CC/C(=C(\c1ccccc1)c1ccc(OCCN(C)C)cc1)c1ccccc1 [Tamoxifen (Citrate)]	100	100
C=CC(=O)Nc1cccc(Oc2nc(Nc3ccc(N4CCN(C)CC4)c(F)c3)nc3[nH]ccc23)c1 [Avitinib (maleate)]	100	99
Cc1ccc(Sc2ccccc2N2CCNCC2)c(C)c1 [Vortioxetine]	100	100
CN1CCCN=C1/C=C/c1cccs1 [Pyrantel (pamoate)]	91.6	96
COc1cccc(-c2ccc(NC(=O)C3=C(C(=O)O)CCC3)c(F)c2)c1 [Vidofludimus]	93	99
O=C(O)CCCc1cc2cc(Cl)ccc2n1S(=O)(=O)c1ccc2ncsc2c1 [Lanifibranor]	99.1	99
CCN(CC)CCN(Cc1ccc(-c2ccc(C(F)(F)F)cc2)cc1)C(=O)Cn1c(SCc2ccc(F)cc2)nc(=O)c2c1CCC2 [Darapladib]	100	100
CN(C(=O)CN(CCO)CC(=O)N(C)C(C)(C)Cc1ccccc1)C(C)(C)Cc1ccccc1 [Oxethazaine]	100	100
CC(C)(C)[C@@H]1NC(=O)O[C@@H]2CCC[C@H]2OC/C=C/C(F)(F)c2nc3ccccc3nc2O[C@@H]2C[C@@H](C(=O)N[C@]3(C(=O)NS(=O)(=O)C4(C)CC4)C[C@H]3C(F)F)N(C2)C1=O [Glecaprevir]	100	100
Cc1nc(Nc2ccc(F)cc2)nc(N2CCc3ccccc3C2C)c1C (centres undefined) [Revaprazan (hydrochloride)]	93.4	100
CC(C)(C(=O)NCC(F)(F)C(F)(F)F)C(=O)N[C@@H]1C(=O)Nc2ccccc2-c2ccccc21	100	90
